KB-V1 cytotox = KB-V1 MDR subline cytotoxicity; KB-V1 MDR cells viability, CellTiter-Glo, 72 h; Potency, µM (top dose mostly 46.1 µM), usual class: cytotoxic; AID 1347076; actives 3.4% (n = 400,000); further: on the % scale 0 is the no-effect control and ±100 the full control effect; nearly all actives have a fitted effect of over 60% in size
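Cytotoxicity via CellTiter-Glo luminescence after 72 h compound exposure at 37 degrees C. Cells: drug-selected KB-V1 line, DMEM phenol-red free plus 10% FBS. Compounds tested at multiple concentrations; normalized data fitted to concentration-effect curves.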
KB-3-1 tox = kills parental KB-3-1 adenocarcinoma cells; KB-3-1 viability, CellTiter-Glo ATP luminescence, 72 h; Potency, µM (series often up to 46.1 µM), most hits filed as cytotoxic; actives 1.4% (n = 400,000); further: on the % scale 0 is the no-effect control and ±100 the full control effect; nearly all actives have a fitted effect of over 60% in size
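Using CellTiter-Glo luminescence, growth of non-resistant KB-3-1 adenocarcinoma cells is assessed 72 h after pin-tool compound addition at 37 °C. Normalized responses across the concentration series yield fitted curves.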
HT1080-NT tox = kills 2HG-producing HT-1080-NT fibrosarcoma cells | AID 686970 | Potency, µM (series often up to 46.1 µM), without a hit: top-dose activity, negative = less viability, usual class: cytotoxic | HT-1080-NT fibrosarcoma viability, CellTiter-Glo ATP luminescence, 48 h | actives 1.6% (n = 360,000);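 further: NT is the 2HG producing partner of a matched IDH1 knockdown line; 0% = DMSO-treated cells and -100% = media-only wells without cells; nearly all actives have a fitted effect of over 55% in size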
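Viability of the 2HG-overproducing fibrosarcoma line after 48 hours of compound exposure at 37 degrees C was determined by luminescence with CellTiter-Glo, and concentration-effect curves were then fitted and categorized.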
HT1080 IDH1KD tx = kills HT-1080 cells with IDH1 knockdown. HT-1080 IDH1 knockdown viability, ATP luminescence, 48 h. Potency, µM (doses to about 46.1 µM), for inactives: at the highest dose activity, negative = toxicity, most hits filed as cytotoxic. actives 2% (n = 360,000);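 further: 0% = DMSO wells and -100% = cell-free medium wells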
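Using the IDH1-knockdown HT-1080 line run in the same batch and compound series as the NT line, viability after 48 h at 37 °C was determined by CellTiter-Glo luminescence and expressed as % activity.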
MCF10A rerep = induces DNA re-replication in MCF 10a normal breast cells; MCF 10A DNA re-replication, Hoechst nuclear intensity, 48 h; Potency, µM (titrated, usually from 46.1 µM), inactives show top-dose activity, positive = re-replication, hits mostly activators; actives 2.9% (n = 350,000); AID 624296; further: % of control where 0% means no effect; nearly all actives have a fitted effect of over 50% in size
SW480 rereplic = inducers of DNA re-replication in SW480 colon cancer cells; SW480 DNA re-replication, Hoechst DNA content imaging, 48 h; Potency, µM (series often up to 46.1 µM), without a hit: at the top dose re-replication activation, most hits filed as activators; actives 1.8% (n = 340,000); AID 624297; further: % of control where 0% means no effect; nearly all actives have a fitted effect of over 55% in size
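Treated cells incubate 48 hr (37 C, 5% CO2), are stained 40 min with Hoechst, and nuclear fluorescence is enumerated; a rise in nuclei with high DNA signal marks re-replication.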
Starred values were filed as active, the others as inactive; i = inactive; ? = inconclusive; . = no result shown; ! = a repeat was not active; [ ] = dose if it differs, or a comment. Rows were chosen to be rich in hits. Some 8% of all compounds tested hit in one or more screens of this group. The call rests on the fitted dose curve; in most records, active means well fitted curve in the direction sought with a large enough effect; inconclusive means small, poorly fitted or top-dose-only effect, or another doubt; inactive means no such curve, though single readings can be large; an effect the other way counts as inactive or inconclusive. Potency means the concentration at half of the fitted maximal effect.

SMILES	KB-V1 cytotox	KB-3-1 tox	HT1080-NT tox	HT1080 IDH1KD tx	MCF10A rerep	SW480 rereplic
C=CC[C@@H](CC(=O)N(CCO)Cc1ccccc1)C(=O)NC[C@H](OC(=O)[C@@H](CC=C)Cc1ccc(F)cc1)c1ccccc1	16µM*	?	?	?	?	7%
CCN(CC)S(=O)(=O)c1ccc(Cl)c(NC(=S)NC(=O)C2CCCC2)c1	i	i	-9%[9.24 µM]	?	?	4.6µM*
COC(=O)[C@H]1[C@H]2C[C@@H]3c4[nH]c5cc(OC)ccc5c4CCN3C[C@H]2C[C@@H](OC(=O)c2cc(OC)c(OC)c(OC)c2)[C@@H]1OC	i	i	?	?	30µM*!	?
O=C(CSc1nnc(-c2ccncc2)o1)Nc1cccc(F)c1	i	i	9%	8%	-6%	-22%
COc1ccc(-c2cnc3c(NC=O)cc(-c4ccccc4OC)cn23)cc1OC	1.2µM*	0.18µM*	0.046µM*	0.18µM*	.	.
Cc1ccc(-c2cc([C@H]3[C@@H]4C=CCC[C@@]4(C)C(=O)N3Cc3ccccc3)ccc2F)cc1	i	?	-17%	?	5%	?
O=C(NC(=S)NN1CCOCC1)c1cc(Br)ccc1Cl	.	.	0%	-3%	?	-2%
CC(/C=N/NC(=O)c1cc(-c2ccc(Cl)cc2)nc2ccccc12)=C\c1ccco1	0.92µM*	1µM*	?	0.82µM*	0.65µM*	5.2µM*
COC(=O)c1cc2c(cc1NC(=O)c1cnn(-c3ccccc3)c1-n1cccc1)OCO2	i	i	.	.	.	.
COc1ccccc1-c1cc(C(F)(F)F)n2ncc(S(=O)(=O)c3ccccc3)c2n1	i	i	1%	-3%	25%	23µM*
CCOC(=O)Cc1csc(NC(=O)Nc2cccc(Cl)c2)n1	15µM*	i	-12%	?	3%	6%
CCN(CC)CCOC(=O)c1ccc(N/C=C(/C#N)c2nc(-c3ccc(OC)c(OC)c3)cs2)cc1	i	i	23µM*	-20%	18µM*	23µM*
Cc1ccc(NC(=O)Cn2ncc(Cl)c(Cl)c2=O)cc1S(=O)(=O)N1CCCCC1	?	?	?	?	4.1µM*	8.2µM*
CCCCCCCCOC(=O)c1c(CSC(=N)N)n(C)c2cc(Br)c(OC(C)=O)cc12	?	i	?	?	3.3µM*	?
CCOC(=O)c1ccc(-c2c(-c3ccccc3OC)sc3cc4c(cc23)OCO4)cc1F	i	i	?	3%	?	1%
O=[N+]([O-])c1ccc(/C=C2\C=Cc3ccccc32)cc1	i	i	.	.	.	.
CCC(=O)c1ccc2c(c1)N(CCCN(C)C)c1ccccc1S2	i	i	23µM*	23µM*	8%	?
CS(=O)(=O)N1CCc2cc(-c3csc(NC(=O)Cc4cccs4)n3)ccc21	i	i	10µM*	?	7%	-6%
CCCNc1nc(Nc2ccc([N+](=O)[O-])cc2)nc(N2CCOCC2)n1	i	i	.	.	.	.
Cc1ccc(Cl)cc1N1CCN(S(=O)(=O)c2ccc3c(c2)NC(=O)C(C)C(=O)N3)CC1 (stereo not given)	i	i	?	-28%	18µM*	9%
Cc1ccc(NC(=O)CSc2nc(-c3ccco3)cc(C(F)(F)F)n2)cc1C	4.1µM*	4.1µM*!	10µM*	2.5µM*	1.2µM*	2.6µM*
COc1ccc(C2CC(c3ccccc3O)=NN2c2ccccc2)cc1 (stereo not given)	i	i	2%	8%	16µM*	18µM*
CCCn1nc(C(=O)Nc2nc(-c3ccccn3)cs2)c2ccccc2c1=O	i	?	?	?	23µM*	-11%
CCn1c(SCC(=O)OC)nnc1-c1c[nH]c2ccccc12	i	i	25%	24%	0%	-7%
O=C(CN1N=C(c2ccccc2)CCC1=O)NCc1ccccc1	i	i	14%	15%	-1%	-4%
SMILES	KB-V1 cytotox	KB-3-1 tox	HT1080-NT tox	HT1080 IDH1KD tx	MCF10A rerep	SW480 rereplic
CCCCCCCCCCCC[n+]1ccc(C)c2ccccc21	i	4.1µM*	.	.	.	.
CCn1ncc([N+](=O)[O-])c1C(=O)N1CCCC1	i	i	0%	-2%	-2%	-5%
Cc1ccc(OCCCCN(C)Cc2ccccc2)c(Br)c1	i	i	?	?	?	?
COc1cc(C(=O)Nc2ccc(S(=O)(=O)N3CCc4ccccc43)cc2)cc(OC)c1OC	5.8µM*	?	-6%	-18%	6%	15%
CCN(Cc1ccccc1)S(=O)(=O)c1ccc(C(=O)N(CCCN(C)C)c2nc3c(F)cccc3s2)cc1	i	i	-2%	-18%	?	?
CC(C)CNC(=O)c1ccccc1NC(=O)c1ccccc1N(C)S(=O)(=O)c1ccccc1	i	i	-2%	0%	-6%	-2%
COc1ccc2cnnc(SCC(=O)Nc3ccccc3)c2c1OC	2.9µM*	i	0%	0%	-8%	-6%
Nc1nc(N)c(N)c(=O)[nH]1	i	i	.	.	.	.
COc1ccc(CNC(=O)c2ccc(NC(=O)N3CCCCc4ccccc43)cc2)c(OC)c1	i	i	.	.	.	.
CN(C)S(=O)(=O)c1cccc(NC(=O)c2cc(-c3cccs3)nn2-c2ccccc2)c1	5.8µM*	i	4%	2%	?	?
CN(C)/C=C1/C=C(c2ccccc2)OC1=O	i	i	?	?	18µM*	?
Cc1cc2c(cc1C)-n1nnnc1C(N1CCN(CC(=O)N3CCCC3)CC1)C(=O)N2 (stereo not given)	i	i	22%	15%	.	.
CC(C)(C)c1ccc(/C=C/C(=O)Nc2nncs2)cc1	i	i	-3%	7%	1%	6%
CCOc1ccc(C(CC(=O)O)NC(=O)C(Sc2ccccc2)c2ccccc2)cc1 (stereo not given)	i	i	-21%	-11%	-19%	-101%
CCSc1nc2c(c(=O)[nH]c(=O)n2C)n1CC(O)COc1ccccc1C (stereo not given)	18µM*	i	-15%	-11%	?	-8%
CCc1ccc2nc(SCC(=O)N3CC(=O)Nc4ccccc43)c(C#N)cc2c1	6.5µM*	5.2µM*	?	5.8µM*	8.2µM*	?

Assay outcomes: PubChem, National Center for Advancing Translational Sciences (NCATS)
